# Compound activity (PubChem)
# A selection: hits, their analogues and other compounds. The true share with any hit is near 1.2%.
# NS1 inh – blocks influenza NS1 protein function; Potency, µM (series often up to 46.1 µM), for the others: at the top dose activity, positive = more growth; 0.4% of 270,000 active; calls by dose curve; also: actives are rising curves; nearly all actives have a fitted effect of over 50% in size
#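 Growth recovery, yeast-based: influenza A NS1 expressed in S. cerevisiae causes slow growth, and suppressors are detected by OD600. The parent strain without NS1 is used as positive control.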
# AMA1-RON2 inh – disrupts binding of P. falciparum AMA1 to RON2; AlphaScreen AMA1-biotinylated RON2 peptide binding; Potency, µM (series often up to 58.2 µM), for inactives: at the top dose activity change, negative = inhibition, usual class: inhibitors; 0.2% of 360,000 active; AID 720542;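 also: 0% = vehicle wells and -100% = peptide control; nearly all actives have a fitted effect of over 45% in size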
#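 AMA1 (3D7) with his tag at 25 nM final met compounds first, then biotinylated RON2 peptide at 25 nM; detection used donor plus acceptor beads, 10 µg/mL apiece, read by AlphaScreen after 30 min at room temperature.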
# Tb PYK inh – inhibitors of Trypanosoma brucei pyruvate kinase | 0.12% of 410,000 active | Potency, µM (doses to about 76.8 µM), for inactives: at the top dose activity, negative = inhibition, most hits filed as inhibitors | TbPYK enzyme, Kinase-Glo Plus ATP luminescence, 45 min | AID 624173; also: % is scaled to controls: 0 for no effect and ±100 for the full control effect; nearly all actives have a fitted effect of over 50% in size
#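 Assay buffer: 50 mM TEA pH 7.2, 100 mM KCl, 10 mM MgCl2, 0.05% BSA, 0.01% Tween-20. Pyruvate kinase from T. brucei plus substrate met compound, then ADP (130 uM final). Luminescence was read post 45 min RT.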
# Giardia FBPA inh – inhibitors of Giardia lamblia fructose-1,6-bisphosphate aldolase | A8B2U2 | purified Giardia FBPA | Potency, µM (top dose mostly 59.6 µM), for the others: top-dose activity, negative = inhibition, hits mostly inhibitors | 0.71% of 290,000 active | AID 2451; also: % is scaled to controls: 0 for no effect and ±100 for the full control effect; nearly all actives have a fitted effect of over 55% in size
#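 40 nM FBPA preincubated 10 min at RT with compound (up to 57.5 uM final), then substrate plus GAPDH/TPI/NAD/arsenate coupling and diaphorase/resazurin added. Fluorescence read after 20 min at RT, 525/598 nm.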
# LmPK inh – LmPK (Leishmania mexicana) enzyme inhibition | 0.37% of 290,000 active | Potency, µM (doses to about 57.5 µM), for the others: at the top dose activity change, negative = inhibition, hits mostly inhibitors | Q27686 | purified LmPK, Kinase-Glo ATP luminescence, 1 h; also: % is scaled to controls: 0 for no effect and ±100 for the full control effect
# Target sequence (Q27686 whole entry, looked up): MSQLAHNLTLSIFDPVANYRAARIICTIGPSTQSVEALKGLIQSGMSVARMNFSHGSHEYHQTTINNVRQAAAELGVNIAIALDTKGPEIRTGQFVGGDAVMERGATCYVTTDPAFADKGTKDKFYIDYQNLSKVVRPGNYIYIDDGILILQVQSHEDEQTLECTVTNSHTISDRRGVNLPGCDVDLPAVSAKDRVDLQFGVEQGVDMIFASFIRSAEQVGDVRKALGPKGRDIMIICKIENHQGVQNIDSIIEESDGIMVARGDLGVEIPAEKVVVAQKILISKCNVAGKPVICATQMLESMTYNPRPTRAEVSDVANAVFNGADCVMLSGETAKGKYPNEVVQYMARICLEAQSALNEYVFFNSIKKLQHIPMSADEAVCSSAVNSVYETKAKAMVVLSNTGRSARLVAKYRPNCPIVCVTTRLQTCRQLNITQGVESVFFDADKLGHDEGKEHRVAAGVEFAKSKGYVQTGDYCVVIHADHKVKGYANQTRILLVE
#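 qHTS format; LmPK 0.1 nM; substrates PEP 0.5 mM and ADP 0.1 mM. One-hour room-temperature incubation, then coupled luciferase luminescence; 0.5 nM enzyme wells mark activation.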
# Numbers without * were called inactive; ? = inconclusive; . = no result given; ! = not active in a repeat; [ ] = another dose, or the depositor's remark. Unless noted, calls follow the shape of the dose curve; as a rule, active = well fitted curve in the direction sought with a large enough effect; inconclusive = small, poorly fitted or top-dose-only effect, or another doubt; inactive = no such curve, though single readings can be large; an effect the other way counts as inactive or inconclusive. Potency is read from the fitted curve at half-maximal effect.
SMILES,NS1 inh,AMA1-RON2 inh,Tb PYK inh,Giardia FBPA inh,LmPK inh
C=CCc1cc(OC)ccc1OCCN1CC(C)OC(C)C1 (stereo unspecified),-5%,13µM*,-10%,?,-4%
CC(CN1CCCC1)OC(=O)c1ccc(F)cc1 (stereo unspecified),19%,-8%,1%,?,0%
CCOc1ccc(C(=O)c2cn(Cc3ccccc3)c3c(F)cc(F)cc3c2=O)cc1,.,.,-2%,.,.
COCCNC(=O)[C@H](C)/C=C(\c1cccnc1)C(NC(=O)OCc1ccccc1)c1ccc(C(=O)OC)cc1 (stereo partly specified),.,.,.,3%,.
CC(=O)n1cc(C=C2C(=O)NC(=O)NC2=O)c2ccccc21,-2%,1%,28µM*,?,-1%
O=c1oc2ccccc2cc1-c1nc2c(s1)CCCC2,-3%,33%,-21%,4%,13µM*
N/C(=N\OC(=O)/C=C/c1ccccc1)c1ccccn1,-10%,9%,-27%,1%,13µM*
CCOC(=O)C1CCN(Cc2ccc(O)c3ncccc23)CC1,-6%,9.5µM*,-4%,?,4%
O=C(CN(c1cc(C(F)(F)F)ccc1Cl)S(=O)(=O)c1ccccc1)NCCc1ccccc1,.,.,-5%,.,.
COc1ccccc1N1CCN(C(=O)c2ccc3nc(-c4ccco4)c(-c4ccco4)nc3c2)CC1,14µM*,-28%,?,1%,9%
COC(=O)CCC(=O)OC1(C)C(=O)C2=CN(CC(C)C)C(c3ccc(OC)cc3)=CC2=C(Br)C1=O (stereo unspecified),30%,.,.,1µM*,-3%[11.5 µM]
CCCn1c(C)nc2c(NCCCCN(C)C)nc(C)nc21,.,.,.,4%,.
CCON=C(CC)C1=C(O)CC(c2c(C)cc(C)cc2C)CC1=O (stereo unspecified),.,.,-9%[157 µM],.,.
CN(C1=C(N2CCOCC2)C(=O)c2ccccc2C1=O)c1ccccc1,-15%,16µM*,-15%,?,-11%
CC(C)(C)c1cc(NC(=O)Nc2ccc(-c3cn4c(n3)sc3cc(OCCN5CCOCC5)ccc34)cc2)no1,.,.,1%,.,.
CCOC(=O)CNC(=O)C(CO)NC(=O)OCc1ccccc1 (stereo unspecified),2%,1%,4%,16%,-1%
CCCCC/C=C\C[C@@H]1O[C@H]1/C=C/C(O)C/C=C\CCCC(=O)O (stereo partly specified),.,.,.,4%,.
COC(=O)C(NC(=S)N1CC2C[C@@H](C1)Cn1c2cccc1=O)C(C)C (stereo partly specified),0%,-8%,-5%,-2%,-1%
COc1ccc2[nH]c3c(=O)n(CCCCC(=O)NCCN4CCCC4)c(=S)[nH]c3c2c1,0%,21%,6.3µM*,-14%,7.1µM*
O=S(=O)(c1ccc(=S)[nH]c1)N1CCOCC1,.,6%[11.6 µM],7.9µM*,.,.
C[C@]12CC[C@@H]3c4ccc(OC(=O)N(CCCl)CCCl)cc4CC[C@@H]3[C@H]1CC[C@@H]2OP(=O)(O)O,.,.,3%,.,.
O=C(Nc1ccc(NC(=O)c2ccccn2)cc1)C(=O)Nc1ccc2c(c1)OCCO2,.,-2%,-6%,16%,-11%
COc1ccccc1CN1CCN(C(=O)COc2cccc(C)c2)CC1,-9%,20%,9%,?,-6%
CCOC(=O)C1=C(N)OC2=C(C(=O)CCC2)C1c1cccs1 (stereo unspecified),-12%,-2%,0%,13µM*,0%
CCOC(=O)C1CCN(Cc2ccccc2C(F)(F)F)CC1,-4%,-18%,20%,-20%,-5%
O=C(NCCc1ccc(Cl)cc1)c1nc(-c2cccc(F)c2)n2c1CCCCC2,.,.,-3%,.,.
O=c1ncn2nc(Sc3ccc(F)cc3F)ccc2c1-c1c(Cl)cccc1Cl,.,.,-4%,.,.
CO[C@H]1COC(=O)CCC[C@H](C)[C@H](OC)COC(=O)C/C=C\[C@@H]1C,.,.,.,4%[12.9 µM],.
CCOC(=O)N1CCc2[nH]c3ccc(C)cc3c2C1,12%,40µM*,-4%,9%,3%
COc1ccc(-c2csc(Nc3ncccc3C)n2)cc1OC,-12%,-17%,-5%,-11%,-4%
